{"source": "the OligoGym collection"}
{"molecular_target": "MIER1", "test": "pooled miR-30 sensor sort-seq; sequence = guide strand", "details": "shRNA"}
{"sequence": "ATCATCAAAATCATGAACCAGC", "sensor-assay potency score (higher = more potent)": -0.377}
{"sequence": "TATAATCACTTTATCTTCTGGT", "sensor-assay potency score (higher = more potent)": 0.758}
{"sequence": "TTATCTTCTGGTAAGTACTCAG", "sensor-assay potency score (higher = more potent)": -0.171}
{"sequence": "TTAATATTTCACCTGGTCCATT", "sensor-assay potency score (higher = more potent)": -1.02}
{"sequence": "AATTTCTACACTCTTCCTCTGT", "sensor-assay potency score (higher = more potent)": 0.0886}
{"sequence": "TAGTCGAACAGTACTACCATAA", "sensor-assay potency score (higher = more potent)": -1.32}
{"sequence": "TATAATCTTCATCTTCTTCAGA", "sensor-assay potency score (higher = more potent)": -0.137}
{"sequence": "TTGTGATGGATCATCATTGGAA", "sensor-assay potency score (higher = more potent)": -0.466}
{"sequence": "TTCTTCTTTCCAAATCGTGTTT", "sensor-assay potency score (higher = more potent)": -0.957}
{"sequence": "TTCGTCTAGAAGACGATCCATG", "sensor-assay potency score (higher = more potent)": -1.5}
{"sequence": "TTAATCTTCTCAATGCTTCTTC", "sensor-assay potency score (higher = more potent)": 0.934}
{"sequence": "TACTGTTTGATGCAGTTGGGGG", "sensor-assay potency score (higher = more potent)": -0.856}
{"molecular_target": "MIOX", "test": "pooled miR-30 sensor sort-seq; sequence = guide strand", "details": "shRNA"}
{"sequence": "TCCATGACTGTCATTTTCTTGT", "sensor-assay potency score (higher = more potent)": -1.1}
{"sequence": "TTTTCTTGTAGGAGAAGCCCCC", "sensor-assay potency score (higher = more potent)": -0.0971}
{"sequence": "TACATCCCGAGCTCTGTGCTGT", "sensor-assay potency score (higher = more potent)": -0.811}
{"sequence": "TTGGTGTAGAGGTCGAACTTGT", "sensor-assay potency score (higher = more potent)": -0.568}
{"sequence": "TCTGGGTCCACATCAGGTCGGT", "sensor-assay potency score (higher = more potent)": -0.363}
{"sequence": "TTGTAGGTGGTGAAGACACGGT", "sensor-assay potency score (higher = more potent)": -0.626}
{"sequence": "TGTGCTGTATCGAGGATCCTGG", "sensor-assay potency score (higher = more potent)": -0.757}
{"sequence": "TCGAACTTGTTGAACTCCCGCA", "sensor-assay potency score (higher = more potent)": -0.101}
{"sequence": "TTCTTGTAGGAGAAGCCCCCAA", "sensor-assay potency score (higher = more potent)": -0.777}
{"sequence": "TTGTTAAACTTCATCACCTGGT", "sensor-assay potency score (higher = more potent)": -0.0605}
{"sequence": "TTGGGGAAATCTACGTCCGGGT", "sensor-assay potency score (higher = more potent)": -0.845}
{"sequence": "TGCATGAGCTTGTAGGTGGTGA", "sensor-assay potency score (higher = more potent)": -0.613}
